{
  "source": "PubChem BioAssay AID652154",
  "about": "(Broad Institute, 2013)",
  "note": "Where “and” joins values, the source holds several entries; their conditions need not be identical. Identical values can stand only once. Hit rate of the full screen: of about 360,000 compounds, about 4,200 (1.2%) were called active.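 The calls were made as follows: active = mean replicate inhibition at least 60% with every replicate also reaching 60%; inconclusive = only one of the two criteria is met; inactive = mean below 60% and not all replicates reaching 60%.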 The entries come from a sample that favours actives as a whole.",
  "data": [
    {"assay": "inhibitors of PAX8-driven TPO luciferase reporter, primary screen, RMG-I cells, single concentration (AID 652154);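 also: luciferase light reporting Pax8 driven TPO promoter activity; plate controls were median of neutral control wells for no effect and mitoxantrone controls for full effect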", "details": "SteadyGlo, 24 h, at 12.6 µM, stronger effect = higher value", "values": [
      {"smiles": "CO[C@H]1CN(C)C(=O)c2ccc(NC(=O)C3CC3)cc2OC[C@@H](C)N(C(=O)CN2CCOCC2)C[C@H]1C", "inhibition": "8.74% (inactive)"},
      {"smiles": "Nc1nc2c(ncn2[C@@H]2O[C@H](C(=O)N[C@H](Cc3ccccc3)C(=O)NCC3CCCCC3)[C@@H](O)[C@H]2O)c(=O)[nH]1", "inhibition": "-4.88% (inactive)"},
      {"smiles": "CO[C@H]1CN(C)C(=O)c2ccc(NC(=O)c3ccno3)cc2OC[C@@H](C)N(S(C)(=O)=O)C[C@H]1C", "inhibition": "-22.4% (inactive)"},
      {"smiles": "C=CC[C@]12C[C@@]3(O[C@H](c4ccc(C(F)(F)F)cc4)N=C3C[C@H](c3ccc(OC)cc3)[C@H]1C)N(C1CCN(Cc3ccccc3)CC1)C2=O", "inhibition": "-2.39% (inactive)"},
      {"smiles": "O=C(NC1CCCCC1)N[C@H]1CC[C@H](CCNS(=O)(=O)c2ccc(F)cc2)O[C@H]1CO", "inhibition": "1.61% (inactive)"},
      {"smiles": "C[C@H]1CCCCO[C@@H](CN(C)C(=O)Nc2cccc3ccccc23)[C@@H](C)CN([C@@H](C)CO)C(=O)c2cc(NS(=O)(=O)c3ccc(Cl)cc3)ccc2O1", "inhibition": "71.8% (active)"},
      {"smiles": "C[C@@H]1CCCCO[C@H](CN(C)Cc2ccccc2)[C@H](C)CN([C@@H](C)CO)C(=O)c2cc(NC(=O)Nc3cccc4ccccc34)ccc2O1", "inhibition": "21% (inactive)"},
      {"smiles": "CO[C@@H]1CN(C)C(=O)c2cc(NC(=O)C3CC3)ccc2OC[C@H](C)N(CC2CC2)C[C@H]1C", "inhibition": "7.02% (inactive)"},
      {"smiles": "O=C(C[C@@H]1CC[C@@H]2[C@H](COC[C@@H](O)CN2Cc2ccc(F)cc2)O1)NCc1ccncn1", "inhibition": "-11.3% (inactive)"},
      {"smiles": "COc1ccc(S(=O)(=O)N2CCCCN3[C@@H](CO)[C@@H](c4ccc(C#CCC(C)C)cc4)[C@@H]3C2)cc1", "inhibition": "46.7% (inactive)"},
      {"smiles": "O=C(C[C@H]1C[C@H]2c3cc(NC(=O)CC4CC4)ccc3O[C@H]2[C@H](CO)O1)NCc1ccccn1", "inhibition": "-23.5% (inactive)"},
      {"smiles": "COc1ccc2c3c([nH]c2c1)[C@H](CO)N(C(=O)Nc1ccc(F)cc1)CC31CCN(CC2CCOCC2)CC1", "inhibition": "27.1% (inactive)"},
      {"smiles": "C[C@@H]1CN([C@H](C)CO)C(=O)c2cc(NC(=O)CCCN(C)C)ccc2O[C@@H](C)CCCCO[C@H]1CN(C)CC1CCCCC1", "inhibition": "-3.49% (inactive)"},
      {"smiles": "OC[C@H]1[C@@H](c2ccc(-c3ccccc3F)cc2)[C@@H]2CN(Cc3ccncc3)CCCCN12", "inhibition": "17.2% (inactive)"},
      {"smiles": "CN1CCCCC(NC(=O)C(C)(C)C)C1=O", "note": "(stereo not given)", "inhibition": "8.76% (inactive)"},
      {"smiles": "C[C@H](CO)N1C[C@H](C)[C@@H](CN(C)C(=O)NC2CCCCC2)Oc2c(NC(=O)Nc3ccc(F)cc3)cccc2C1=O", "inhibition": "-8.27% (inactive)"},
      {"smiles": "O=C(Cn1cnc2ccccc2c1=O)NNC(=O)c1ccccc1F", "inhibition": "0.953% (inactive)"},
      {"smiles": "C[C@@H]1CCCCO[C@@H](CN(C)Cc2ccc(C(F)(F)F)cc2)[C@@H](C)CN([C@H](C)CO)C(=O)c2cc(NC(=O)Nc3ccccc3)ccc2O1", "inhibition": "-1.66% (inactive)"},
      {"smiles": "O=C(C1CCOCC1)N1C[C@H]2[C@@H](c3ccccc31)[C@@H](CO)N2Cc1ccccc1F", "inhibition": "-11.6% (inactive)"},
      {"smiles": "C[C@@H]1CN([C@H](C)CO)C(=O)c2cccc(NC(=O)Nc3ccccc3)c2O[C@@H]1CN(C)C(=O)NC1CCCCC1", "inhibition": "9.31% (inactive)"},
      {"smiles": "C[C@H](CO)N1C[C@H](C)[C@H](CN(C)Cc2ccncc2)Oc2ccc(NS(=O)(=O)c3ccc(F)cc3)cc2CC1=O", "inhibition": "6.06% (inactive)"},
      {"smiles": "C[C@@H]1CN([C@@H](C)CO)C(=O)c2cc(NS(=O)(=O)c3cccs3)ccc2O[C@@H](C)CCCCO[C@@H]1CN(C)C(=O)NC1CCCCC1", "inhibition": "1.62% (inactive)"},
      {"smiles": "Cc1ccc2nc(-c3ccc(Br)cc3)cn2c1", "inhibition": "92.9% (active)"},
      {"smiles": "COc1cccc(-c2cnc3c(c2)C(=O)N([C@@H](C)CO)C[C@@H](C)[C@@H](CN(C)Cc2ccc(C(=O)O)cc2)O3)c1", "inhibition": "-16.9% (inactive)"},
      {"smiles": "O=C(O)c1cc(S(=O)(=O)N(Cc2ccccc2)c2cccc(C(F)(F)F)c2)ccc1Cl", "inhibition": "-20% (inactive)"},
      {"smiles": "C/C=C/c1cnc2c(c1)C(=O)N([C@H](C)CO)C[C@H](C)[C@@H](CN(C)C(=O)c1cccc(F)c1)O2", "inhibition": "-7.23% (inactive)"},
      {"smiles": "O=C(C[C@H]1C[C@H]2c3cc(NC(=O)C4CCC4)ccc3O[C@H]2[C@@H](CO)O1)NCc1ccc(Cl)cc1", "inhibition": "-5.09% (inactive)"},
      {"smiles": "C[C@@H]1CN([C@H](C)CO)C(=O)c2cc(NC(=O)c3ccncc3)ccc2O[C@@H]1CN(C)C(=O)Nc1ccc(F)cc1", "inhibition": "-12.7% (inactive)"},
      {"smiles": "CC(C)NC(=O)Nc1ccc2c(c1)C(=O)N([C@H](C)CO)C[C@H](C)[C@@H](CN(C)Cc1ccc(C(F)(F)F)cc1)OCCCC[C@@H](C)O2", "inhibition": "-13.6% (inactive) and 26.1% (inactive)"},
      {"smiles": "C[C@H]1CN([C@@H](C)CO)C(=O)c2cccc(NC(=O)c3ccncc3)c2O[C@H]1CN(C)C", "inhibition": "-1.05% (inactive)"},
      {"smiles": "O=C(c1ccncc1)N1CCCCN2[C@H](CO)[C@@H](c3ccc(C#Cc4ccccn4)cc3)[C@H]2C1", "inhibition": "5.08% (inactive)"},
      {"smiles": "C=CC[C@H](CC(=O)NCCO)C(=O)N[C@@H](COC(=O)[C@@H](CC=C)Cc1ccc(F)cc1)Cc1c[nH]c2ccccc12", "inhibition": "8.97% (inactive)"},
      {"smiles": "CC(C)c1cc(N=O)cc(C(C)C)c1O", "inhibition": "1.72% (inactive)"},
      {"smiles": "Cc1ccc(S(=O)(=O)N(C)C[C@@H]2OCCCC[C@@H](C)Oc3ccc(NS(=O)(=O)c4ccc(F)cc4)cc3C(=O)N([C@H](C)CO)C[C@H]2C)cc1", "inhibition": "65.5% (active)"},
      {"smiles": "CC(C)NC(=O)Nc1ccc2c(c1)C(=O)N([C@@H](C)CO)C[C@@H](C)[C@H](CN(C)C(=O)Cc1ccccc1)OCCCC[C@H](C)O2", "inhibition": "4.73% (inactive)"},
      {"smiles": "O=C(C[C@@H]1CC[C@H]2[C@@H](COC[C@@H](O)CN2S(=O)(=O)c2cccc(Cl)c2)O1)N1CCCCC1", "inhibition": "-3.53% (inactive)"},
      {"smiles": "C[C@@H]1CN([C@H](C)CO)C(=O)c2cc(NC(=O)Nc3ccc(F)cc3)ccc2O[C@@H](C)CCCCO[C@H]1CN(C)Cc1ccc(Cl)c(Cl)c1", "inhibition": "77.5% (active)"},
      {"smiles": "COCC(=O)Nc1ccc2c(c1)C(=O)N(C)C[C@H](OC)[C@@H](C)CN(CC1CC1)[C@@H](C)CO2", "inhibition": "-3.11% (inactive)"},
      {"smiles": "CCOc1cc(C(=O)N2CCc3cc(OC)c(OC)cc3C2)ccc1OC(F)F", "inhibition": "86.2% (active)"},
      {"smiles": "C[C@@H]1CCCCO[C@H](CN(C)CC2CC2)[C@@H](C)CN([C@H](C)CO)C(=O)c2cc(NC(=O)Nc3ccc(F)cc3)ccc2O1", "inhibition": "2.41% (inactive)"},
      {"smiles": "C=CCC[C@@H](Cc1ccc(F)cc1)C(=O)OC[C@H](Cc1c[nH]c2ccccc12)NC(=O)[C@@H](CC=C)CC(=O)N(CCO)Cc1ccccc1", "inhibition": "75.3% (active)"},
      {"smiles": "COc1ccccc1S(=O)(=O)N[C@@H]1CC[C@H](CC(=O)N2CCOCC2)O[C@@H]1CO", "inhibition": "3.09% (inactive)"},
      {"smiles": "Cc1onc(-c2ccccc2)c1C(=O)N=C(N)c1ccc(Cl)cc1", "inhibition": "8.52% (inactive)"},
      {"smiles": "Cc1ccc(S(=O)(=O)Nc2ccc3c(c2)C(=O)N([C@@H](C)CO)C[C@@H](C)[C@H](CN(C)CC2CC2)O3)cc1", "inhibition": "-3.68% (inactive)"},
      {"smiles": "C/C=C/c1ccc([C@H]2[C@@H](C#N)N(C(=O)CN3CCOCC3)[C@@H]2CO)cc1", "inhibition": "-6.35% (inactive)"},
      {"smiles": "CC(C)C#Cc1ccc2c(c1)O[C@@H](CN(C)C(=O)NC(C)C)[C@H](C)CN([C@H](C)CO)S2(=O)=O", "inhibition": "-13.2% (inactive)"},
      {"smiles": "COc1ccccc1NC(=O)N1[C@@H]2CNC[C@H]1C2c1ccc(-c2ccccc2C)cc1", "note": "(stereo not given in full)", "inhibition": "-13.6% (inactive)"},
      {"smiles": "C[C@H]1CCCCO[C@H](CN(C)CC2CCCCC2)[C@@H](C)CN([C@@H](C)CO)C(=O)c2cc(NS(=O)(=O)c3ccc(Cl)cc3)ccc2O1", "inhibition": "68.9% (active)"},
      {"smiles": "C/C=C/c1ccccc1[C@@H]1[C@@H](CO)N(S(=O)(=O)c2cccc(F)c2)[C@H]1C#N", "inhibition": "-12.9% (inactive)"},
      {"smiles": "COc1cccc(-n2c(=S)[nH]c3c(oc4ccccc43)c2=O)c1", "inhibition": "3.59% (inactive)"},
      {"smiles": "C[C@@H]1ON(C)[C@H]2C[C@H]3c4cc(N5CCOCC5)ccc4CCN3C[C@@H]12", "inhibition": "-4.88% (inactive)"},
      {"smiles": "Cc1ccc(C(=O)N2CCN(S(=O)(=O)N3CCOCC3)CC2)cc1", "inhibition": "-3.97% (inactive)"},
      {"smiles": "C[C@H](CO)N1C[C@H](C)[C@H](CN(C)CC2CCCCC2)OCCCC[C@H](C)Oc2ccc(NS(=O)(=O)c3ccc(F)cc3)cc2C1=O", "inhibition": "52.9% (inactive)"},
      {"smiles": "C[C@H](CO)N1C[C@H](C)[C@@H](CN(C)C)Oc2ccc(N(C)C)cc2C1=O", "inhibition": "-23.1% (inactive)"},
      {"smiles": "Cc1ccc(S(=O)(=O)Nc2ccc3c(c2)C(=O)N([C@@H](C)CO)C[C@@H](C)[C@H](CN(C)Cc2ccc(Cl)c(Cl)c2)OCCCC[C@@H](C)O3)cc1", "inhibition": "75.8% (active)"},
      {"smiles": "O=C(NNC(=S)NC(=O)c1cn(-c2ccccc2)nc1-c1ccccc1)c1ccncc1", "inhibition": "-7.23% (inactive)"},
      {"smiles": "C[C@@H]1CN([C@H](C)CO)S(=O)(=O)c2ccc(C#CC3CCCC3)cc2O[C@@H]1CN(C)Cc1cccnc1", "inhibition": "31.1% (inactive)"},
      {"smiles": "CC1=C(C(=O)OC2CCCCC2)C(c2cccnc2)n2ncnc2N1", "note": "(stereo not given)", "inhibition": "143% (active)"},
      {"smiles": "CCS(=O)(=O)N1[C@H](C#N)[C@H](c2ccc(-c3cccc(F)c3)cc2)[C@@H]1CO", "inhibition": "-12.2% (inactive)"}
    ]}
  ]
}
